# Screening results as filed in PubChem BioAssay.
# This is one part of a sample in which hits are shown more often than they occur.
# HT1080 IDH1KD tx: kills HT-1080 cells with IDH1 knockdown. HT-1080 IDH1 knockdown viability, ATP luminescence, 48 h. Potency, µM (titrated, usually from 46.1 µM), hits mostly cytotoxic. 2% of 360,000 active. AID 686971
#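 Assay cells: HT-1080 with IDH1 knockdown, 750 per well, RPMI/5% FBS. Exposure: 48 h at 37 °C following 2 h pre-incubation. Read: CellTiter-Glo luminescence; fitted concentration-response, curve class assigned.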
# 12-LOX inh: inhibitors of human 12S-lipoxygenase ALOX12; P18054; purified 12hLO, xylenol orange hydroperoxide absorbance; Potency, µM (titrated, usually from 108 µM), actives largely listed as inhibitors; 1.1% of 580,000 active
# Target sequence (P18054 whole entry, looked up): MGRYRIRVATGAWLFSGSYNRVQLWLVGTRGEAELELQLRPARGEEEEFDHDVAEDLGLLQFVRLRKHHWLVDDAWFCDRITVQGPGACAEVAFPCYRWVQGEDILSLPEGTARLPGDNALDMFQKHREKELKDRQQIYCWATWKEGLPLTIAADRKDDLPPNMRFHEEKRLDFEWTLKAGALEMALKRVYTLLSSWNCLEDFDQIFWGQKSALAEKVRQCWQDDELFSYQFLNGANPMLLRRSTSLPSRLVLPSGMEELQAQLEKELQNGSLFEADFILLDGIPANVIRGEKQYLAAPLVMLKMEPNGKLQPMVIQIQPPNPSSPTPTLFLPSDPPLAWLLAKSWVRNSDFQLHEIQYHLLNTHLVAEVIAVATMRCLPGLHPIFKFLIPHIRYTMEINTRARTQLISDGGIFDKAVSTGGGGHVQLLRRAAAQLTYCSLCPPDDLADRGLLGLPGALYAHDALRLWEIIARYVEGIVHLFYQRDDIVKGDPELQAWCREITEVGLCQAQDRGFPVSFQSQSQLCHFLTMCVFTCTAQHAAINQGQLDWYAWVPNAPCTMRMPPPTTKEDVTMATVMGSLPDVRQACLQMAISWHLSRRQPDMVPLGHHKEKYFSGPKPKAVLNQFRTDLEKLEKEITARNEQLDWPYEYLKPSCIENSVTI
#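 Hydroperoxide product was detected by ferrous iron/xylenol orange as the 573 to 405 nm absorbance ratio. Arachidonic acid at 40 uM (final) was turned over for 30 min at room temperature by 150 nM human 12hLO, pH 7.0 Hepes buffer, after 15 min compound preincubation.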
# HT1080-NT tox: kills 2HG-producing HT-1080-NT fibrosarcoma cells. HT-1080-NT fibrosarcoma viability, CellTiter-Glo ATP luminescence, 48 h. Potency, µM (titrated, usually from 46.1 µM), actives largely listed as cytotoxic. 1.6% of 360,000 active. AID 686970;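 further: NT is the 2HG producing partner of a matched IDH1 knockdown line; nearly all actives have a fitted effect of over 55% in size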
#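 750 cells/well, RPMI + 5% FBS; 2 h settle, compound pin-transfer, 48 h at 37 degrees C. CellTiter-Glo 10 min RT, luminescence. Normalized to DMSO and media-only wells.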
# IL-1B inflam inh: blocks inflammasome-driven IL-1 beta release. activity change, % at 57.5 µM. THP-1 LPS/ATP IL-1B secretion, AlphaLISA, 16 h; hits give low values. 4.7% of 360,000 active; in the data active means activity change below about -50%; inconclusive means mostly about -30% to -49%
#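 Secreted IL-1B measured by AlphaLISA bead assay after 16 h compound exposure of THP-1 cells; compounds (final up to 57.5 uM) added 1 h before LPS (250 ng/mL) and ATP (1.25 mM) stimulation; lower signal means less secretion.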
# TDP1 cell CPT: DT40-hTDP1 cell growth loss with CPT; 12% of 420,000 active; Potency, µM (doses to about 46.2 µM), usual class: inhibitors; chicken DT40 Tdp1-/-;hTDP1 cells + 20 nM CPT, ATP luminescence, 48 h; further: nearly all actives have a fitted effect of over 55% in size
#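 Chicken DT40 Tdp1-/- cells stably complemented with human TDP1 were seeded at 400 cells/well in medium containing 20 nM camptothecin, exposed to pin-transferred compounds, and grown at 37 °C for at least 48 hr. Viability was read as ATP luminescence.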
# TDP1 cell noCPT: qHTS for Inhibitors of human tyrosyl-DNA phosphodiesterase 1 (TDP1): qHTS in cells in absence of CPT; 15% of 420,000 active; Potency, µM (doses to about 46.2 µM), hits mostly inhibitors; DT40 Tdp1-/- hTDP1 cells, no CPT, ATP luminescence, 48 h; AID 686978, 2013; further: nearly all actives have a fitted effect of over 55% in size
#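 Growth of hTDP1-complemented DT40 Tdp1-knockout cells is measured by ATP luminescence after at least 48 hr compound exposure at 37 °C, with DMSO substituting for the 20 nM CPT used in the parallel screen.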
# Hits are given with their value; n = inactive; u = inconclusive; x = no result given; [ ] = remark or other dose. Unless noted, the call rests on the fitted dose curve; in most records, active means well fitted curve in the direction sought with a large enough effect; inconclusive means small, poorly fitted or top-dose-only effect, or another doubt; inactive means no such curve, though single readings can be large; an effect the other way counts as inactive or inconclusive.
SMILES,HT1080 IDH1KD tx,12-LOX inh,HT1080-NT tox,IL-1B inflam inh,TDP1 cell CPT,TDP1 cell noCPT
Cc1cc(C)c(S(=O)(=O)c2ccccc2C)c(SCC(C)C)n1,n,n,n,n,u,23µM
Cc1cccc(CN2CCCCCCNC(=O)CC2c2ccccc2)c1 (stereo unspecified),x,n,x,x,x,x
O=C(c1nccc2ccccc12)N1CCC(N2C(=O)C(OCC3CC3)C23CCCCC3)CC1 (stereo unspecified),x,n,x,x,x,x
Cc1cccc(-c2nc3n(CC(=O)N4CCCCCC4)c(C)cc(=O)n3n2)c1,x,n,x,x,x,x
CC(C)(C)C(=O)NC(=S)Nc1ccc(Cc2ccncc2)cc1,n,n,n,-65,u,u
COc1ccc(CCC(=O)NCc2ccccc2Cl)cc1OC,n,n,n,n,n,n
CC(=O)NC12CC3CC(C1)CC(C(=O)NCc1ccc(C(=O)N4CCCCC4)cc1)(C3)C2,x,n,x,x,x,x
O=C(Nc1ccc(N2CCC(N3CCCCC3)CC2)c(C(=O)O)c1)c1ccc(Br)cc1,x,u,x,x,n,n
CCNC(=O)NC(=O)COC(=O)c1cc(-c2ccco2)nc2ccccc12,x,6.3µM,x,x,x,x
CC(=O)Nc1ccc(S(=O)(=O)N2CCN(c3ccc([N+](=O)[O-])cc3)CC2)cc1,n,n,n,n,23.1µM,20.6µM
COCCNc1ncnc2ccc(-c3cccc(OC)c3)cc12,x,u,x,x,u,23.1µM
COC(=O)[C@]1(C)N[C@H](c2ccc(-c3ccccc3)cc2)[C@@H]2C(=O)N(C)C(=O)[C@@H]21,n,n,n,n,u,u
CN(C1CCc2ccccc2C1)[S+](=O)([O-])c1cccs1 (stereo unspecified),x,n,x,x,x,x
COc1ccc(NC(=O)/C(=C\c2ccco2)NC(=O)c2ccco2)cc1,n,u,n,n,n,n
NS(=O)(=O)c1ccc(NC(=S)N2CCN(Cc3ccc(Cl)c(Cl)c3)CC2)cc1,n,n,n,-72,u,u
COc1ccc(OCCCn2cc(/C=C3/C(=N)N4C=C(C)SC4=NC3=O)c3ccccc32)cc1,n,n,n,n,u,7.3µM
O=C(Nc1ccccc1C(F)(F)F)N1CCC2(CC1)Oc1ccccc1C(=O)N2Cc1ccccc1F,x,n,x,x,u,16µM
COc1ccc(S(=O)(=O)N(C)C[C@H]2Oc3ncc(-c4ccncc4)cc3C(=O)N([C@@H](C)CO)C[C@@H]2C)cc1,n,n,n,u,n,u
COc1ccc(OC)c(NC(=O)CN2C(=O)CCc3cc(S(=O)(=O)N4CCCCC4)ccc32)c1,x,n,x,x,25.9µM,u
COC(=O)N(C)CC(=O)NCc1cccc(C)c1,x,n,x,x,x,x
CC(C)Cn1cnc2c1c(=O)n(CC(=O)NC1CCCCCC1)c(=O)n2Cc1ccccc1,x,n,x,x,x,x
CCOC(=O)C1=C(C)N=c2s/c(=C\c3ccc(C(=O)O)cc3)c(=O)n2C1c1ccc(OC)cc1OC (stereo unspecified),n,n,n,n,u,u
CCc1cccc(C)c1NC(=O)C(CC)Sc1nncn2c1cc1occc12 (stereo unspecified),x,n,x,x,21µM,21µM
CC(C)Oc1ccc2c(NC(=O)CN3CCOCC3)nn(CC(F)(F)F)c2c1,x,n,x,x,x,x
Cn1c(Oc2ccc(-c3ccc(Br)cc3)cc2)c(C#N)c(=O)n(C)c1=O,x,13µM,x,x,x,x
SMILES,HT1080 IDH1KD tx,12-LOX inh,HT1080-NT tox,IL-1B inflam inh,TDP1 cell CPT,TDP1 cell noCPT
COc1ccccc1NC(=O)CCN1C(=O)/C(=C/c2cc(OC)c(OC)c(OC)c2)SC1=S,n,n,n,n,u,15µM
Cc1ccc(S(=O)(=O)N(C)C2CCCc3ccccc32)cc1 (stereo unspecified),x,n,x,x,x,x
CN(C)C(CNS(=O)(=O)c1ccccc1)c1ccsc1 (stereo unspecified),x,n,x,x,x,x
COc1ccc(OCC(O)CN2CCc3ccccc3C2)cc1 (stereo unspecified),n,n,n,n,n,n
CN1CCN(c2ccccc2NC(=O)c2cccc([N+](=O)[O-])c2)CC1,n,n,n,n,n,n
CCOC(=O)N1CCN(Cc2ccccc2Cl)CC1,n,u,n,n,n,n
Fc1ccc(-c2ccnc(=S)[nH]2)cc1,n,u,n,n,21µM,u
CCn1nc(C)cc1C(=O)N1CCOC[C@H](Oc2ccc(OC)cc2)C1,x,n,x,x,x,x
CNC(=S)N1CCN(c2nc(-c3ccc(Cl)cc3)cs2)CC1,n,n,n,-56.5,u,20.6µM
CCC(=O)Nc1cc(-c2nc3ccccc3o2)ccc1Cl,x,n,x,x,x,x
O=C(NC1CCCCCCC1)C1CCN(c2nc3ccccc3o2)CC1,n,n,u,n,u,16µM
NC1=NC[C@@H](Cc2ccc(O)cc2)N1CCCCC1CCCCC1,n,n,n,u,5.2µM,3.7µM
Cc1nn(CC(=O)N2CCc3ccccc32)c(C)c1S(=O)(=O)N1CCCC(C(=O)NC(C)C)C1 (stereo unspecified),x,n,x,x,x,x
CCOc1ccc(-c2oc3ccccc3c(=O)c2O)cc1OCC,x,n,x,x,u,u
CCOCCOc1nc(C)cc(C)c1S(=O)(=O)c1ccccc1C,n,n,n,n,n,u
CCS(=O)(=O)c1ccc(NCc2cccc(F)c2)cc1,x,n,x,x,x,x
COc1ccc(C(=O)Nc2nnc(SCc3cc(=O)c4cc(C)cc(C)c4[nH]3)s2)cc1,x,n,x,x,n,n
CCOc1ccc2c(c1)C(=O)C(=O)N2CC1COc2ccccc2O1 (stereo unspecified),n,n,n,n,1.2µM,0.82µM
O=C(NCc1ccncc1)c1cccc(S(=O)(=O)N2CCc3ccccc32)c1,n,n,u,n,21µM,u
CC(CC(=O)Nc1ccc2c(c1)c(=O)n(C)n2-c1ccccc1F)c1ccccc1 (stereo unspecified),4.11µM,n,7.31µM,n,6.51µM,5.8µM
CC(C)(C)C(=O)N1CCC2(CC1)OCC(C(=O)NCc1ccco1)N2C(=O)c1ccc(F)cc1 (stereo unspecified),x,n,x,x,x,x
Cc1ccc(OCC(=O)N/N=C\c2c(C)n(C)c3ccccc23)c([N+](=O)[O-])c1,u,x,n,u,u,18µM
COc1ccc(-c2cc3ccccc3oc2=O)cc1NC(=S)NC(=O)c1ccc2c(c1)OCCO2,n,n,n,n,12µM,9.2µM
O=C(COC(=O)c1ccco1)Nc1ccc(Cl)c(C(F)(F)F)c1,x,n,x,x,x,x
Cc1cccc(OCC(=O)Nc2c(C)ccc3nsnc23)c1C,x,n,x,x,15µM,u
CCCN1C(=O)/C(=C/c2nc3ccccc3c(=O)[nH]2)c2cc(C)ccc21,n,n,n,n,21µM,8.2µM
Cc1ccc(C(=O)C[n+]2ccc(Cc3ccccc3)cc2)cc1,n,n,n,u,5.8µM,5.8µM
Cc1ccc(C2=NN=C(NC(=O)CSc3nnc4c5ccccc5n(C)c4n3)SC2)cc1,29.1µM,x,u,n,10.3µM,9.2µM
Cc1cc(C)nc(NC2=NCC(=O)N2c2ccc(Cl)cc2Cl)n1,x,n,x,x,x,x
Cc1ccc(S(=O)(=O)CC(=O)N2CCN(c3ccc([N+](=O)[O-])cc3)CC2)cc1,n,u,n,n,13µM,u
